Bioassay records as filed in PubChem.
IL-1B inflam inh: inflammasome signaling inhibition, IL-1 beta readout | THP-1 LPS/ATP IL-1B secretion, AlphaLISA, 16 h; stronger effect = lower value | activity change, % at 57.5 µM | 360,000 tested, 4.7% active | AID 743279; in the data active = activity change below about -50%; inconclusive = mostly about -30% to -49%
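THP-1 cells pretreated 1 hr with compounds (up to 57.5 uM final), then stimulated with LPS (250 ng/mL final) plus ATP (1.25 mM final); secreted IL-1B measured by AlphaLISA after 16 hr, decreased signal indicating inhibition.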
DT40 TDP1 CPT: growth inhibition of DT40 Tdp1-/-;hTDP1 cells with camptothecin (screen for TDP1 inhibitors) | chicken DT40 Tdp1-/-;hTDP1 cells + 20 nM CPT, ATP luminescence, 48 h | 420,000 tested, 12% active | Potency, µM (doses to about 46.2 µM), for inactives: at the highest dose activity change, negative = growth inhibition, hits mostly inhibitors | AID 686979; note: potency is the fitted concentration of half-maximal effect; nearly all actives have a fitted effect of over 55% in size
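Cell growth measured by CellTiter-Glo luminescence after a minimum 48 h, 37 C compound exposure with 20 nM CPT in Tdp1-knockout DT40 cells stably expressing hTDP1, seeded 400/well; qHTS titration format.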
DT40 TDP1 no CPT: qHTS for Inhibitors of human tyrosyl-DNA phosphodiesterase 1 (TDP1): qHTS in cells in absence of CPT | DT40 Tdp1-/- hTDP1 cells, no CPT, ATP luminescence, 48 h | Potency, µM (series often up to 46.2 µM), for the others: at the highest dose activity change, negative = growth inhibition, usual class: inhibitors | 420,000 tested, 15% active | AID 686978, 2013; note: potency is the fitted concentration of half-maximal effect; nearly all actives have a fitted effect of over 55% in size
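DT40 Tdp1-/-;hTDP1 cells, no CPT (DMSO vehicle only), 400 cells/well; compounds pin-transferred; ≥48 hr, 37 °C; CellTiter-Glo 30 min RT dark, luminescence read.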
HT1080-NT tox: kills 2HG-producing HT-1080-NT fibrosarcoma cells; HT-1080-NT fibrosarcoma viability, CellTiter-Glo ATP luminescence, 48 h; Potency, µM (highest dose often 46.1 µM), for the others: top-dose activity, negative = less viability, hits mostly cytotoxic; 360,000 tested, 1.6% active; AID 686970;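 note: NT is the 2HG producing partner of a matched IDH1 knockdown line; potency is the fitted concentration of half-maximal effect; 0% = DMSO-treated cells and -100% = media-only wells without cells; nearly all actives have a fitted effect of over 55% in size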
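A 48-hour cytotoxicity screen used HT-1080-NT cells plated 2 hours before compound delivery. ATP-based CellTiter-Glo luminescence measured viability, normalized to DMSO and no-cell controls.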
HT1080 IDH1KD tx: kills HT-1080 cells with IDH1 knockdown; AID 686971; Potency, µM (series often up to 46.1 µM), for inactives: top-dose activity, negative = toxicity, usual class: cytotoxic; 360,000 tested, 2% active; HT-1080 IDH1 knockdown viability, ATP luminescence, 48 h;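 note: potency is the fitted concentration of half-maximal effect; 0% = DMSO wells and -100% = cell-free medium wells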
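% activity derives from luminescence (CellTiter-Glo), normalised to DMSO and no-cell wells. HT-1080-IDH1KD cells, 750/well, had 48 h compound exposure at 37 °C.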
ALOX12 inh: inhibitors of human 12S-lipoxygenase ALOX12; purified 12hLO, xylenol orange hydroperoxide absorbance; AID 1671190; 580,000 tested, 1.1% active; Potency, µM (titrated, usually from 108 µM), for the others: top-dose activity change, negative = inhibition, actives largely listed as inhibitors; note: potency is the fitted concentration of half-maximal effect
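Hydroperoxide product was detected by ferrous iron/xylenol orange as the 573 to 405 nm absorbance ratio. Arachidonic acid at 40 uM (final) was turned over for 30 min at room temperature by 150 nM human 12hLO, pH 7.0 Hepes buffer, after 15 min compound preincubation.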
The depositor's hits bear a star; ? = inconclusive; nt = no result shown; [ ] = another dose, or the depositor's remark. Only a selection was taken, and hits are over-represented in it overall. Unless noted, calls come from the whole dose curve; as a rule, active = well fitted curve in the direction sought with a large enough effect; inconclusive = small, poorly fitted or top-dose-only effect, or another doubt; inactive = no such curve, though single readings can be large; an effect the other way counts as inactive or inconclusive. Unless noted, % is set by controls: 0 for no effect and ±100 for the full control effect.

SMILES	IL-1B inflam inh	DT40 TDP1 CPT	DT40 TDP1 no CPT	HT1080-NT tox	HT1080 IDH1KD tx	ALOX12 inh
CCCCNS(=O)(=O)c1ccc(C)c(-c2nnc3c4ccccc4c(C)nn23)c1	nt	?	16µM*	nt	nt	-3%
CCn1ccc(NS(=O)(=O)c2ccc(N)cc2)nc1=O	nt	nt	nt	nt	nt	-11%[22.9 µM]
c1ccc2oc(N3CCN(Cc4ccc(-c5ccn[nH]5)o4)CC3)nc2c1	nt	nt	nt	nt	nt	-7%
O=C(C1=C[C@H](C2CC2)C[C@H](OCc2ccc(CO)cc2)O1)N1CCN(Cc2ccc3c(c2)OCO3)CC1	0	?	?	-3%	-3%	-11%
Cc1c(Cl)sn(-c2ccc(Cl)cc2)c1=O	?	0.26µM*	0.026µM*	26µM*	2.6µM*	4.5µM*
CCCNC(=O)C1COC2(CCC(C)CC2)N1C(=O)c1ccc(Cl)c(Cl)c1 (stereo not given)	nt	nt	nt	nt	nt	31%
O=C(N/N=C/c1cccc([N+](=O)[O-])c1O)c1cccs1	66	0.73µM*	1µM*	?	?	-19%
O=C(CSc1nc2[nH]ncc2c(=O)n1-c1ccccc1)c1ccc2c(c1)OCCO2	-54*	?	?	-25%	-5%	-3%
CC(=O)C1CCC2C3CC=C4CC(SC(=N)N)CCC4(C)C3CCC12C (stereo not given)	-103*	13µM*	8.2µM*	?	?	?
COC(=O)CCSc1cc(NCCCOC(C)=O)c([N+](=O)[O-])c2nonc12	nt	5µM*	5µM*	nt	nt	nt
CCc1c(C)nc2nncn2c1Nc1ccc(Cl)cc1	nt	?	9.2µM*	nt	nt	-22%
COc1ccc(OCCCn2cc(/C=C3/C(=N)N4C=C(C)SC4=NC3=O)c3ccccc32)cc1	19	?	7.3µM*	5%	4%	41%
O=C(COC(=O)c1ccc(O)cc1O)Nc1ccc2c(c1)OCCO2	-6	9.2µM*	9.2µM*	14%	0%	?
CC(C)CCSc1cc(NCCO)c([N+](=O)[O-])c2nonc12	1	?	?	?	18µM*	9%
Cc1cc(C)c(C(O)c2ncc(-c3ccccc3C)[nH]2)c(C)c1 (stereo not given)	-26	-30%	-29%	?	-17%	5%
Cc1sc2ncn(CC(=O)NCCCC(=O)N3CCC(C)CC3)c(=O)c2c1C	15	5%	-18%	10%	16%	5%
Fc1ccc(-c2nnc(SCc3ncc(-c4ccccc4)o3)n2CC2CCCO2)cc1 (stereo not given)	?	-15%	?	7%	2%	?
CCCn1c(CN2CCCCCC2)nc2cc(NC(=O)c3ccccc3)ccc21	nt	nt	nt	nt	nt	71%
COc1ccc2oc(=O)c(-c3csc(Nc4ccc(O)cc4)n3)cc2c1	-91*	3.3µM*	5.8µM*	?	?	?
CNC(=O)c1nc(C)c(C2(C)CC(c3ccccc3)=NO2)s1 (stereo not given)	10	-10%	-28%	9%	2%	-13%
C=CCN1C(=O)C(CC(=O)Nc2ccccc2)S/C1=N/c1nccs1 (stereo not given)	-2	-9%	-12%	2%	-2%	0%
Cc1nnn(-c2nonc2N)c1C(=O)N/N=C/c1ccccc1O	31	4.1µM*	4.6µM*	6.5µM*	8.2µM*	0%
CC(C)CCNc1nc(C(=O)Nc2nnc(C3CC3)s2)cs1	nt	nt	nt	nt	nt	56%
CCOc1ccc(NC(=O)CN(C)C(=O)CC(NC(=O)c2ccccc2)c2ccccc2)cc1OCC (stereo not given)	-10	-1%	-23%	1%	-6%	-18%
COc1cccc(OC)c1C(=O)Nc1nc2c(s1)CCc1ccccc1-2	nt	0%	-15%	nt	nt	-22%
COc1cc(-c2nc3c(c(C)nn3-c3ccccc3)c3cc(OC)c(OC)cc23)ccc1O	?	?	21µM*	-4%	-3%	-1%
